Source: the supplement of paper PMC7695840
Structures can show the parent of a compound that is named as a salt.

Experiments:
[1] = system: Staphylococcus aureus MW2 delta-mecA (mecA-); assay: normalized GFP fluorescence (growth of mecA- strain) (fraction of control range); higher = more growth of mecA- strain; details: compound concentration: 150 uM; cefoxitin: subinhibitory; fluorescent label: GFP
How it was run: (§1)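 Two pre-induced S. aureus MW2 strains, one with the gene labeled by DsRed and one lacking it labeled by GFP, were mixed 1:1 in LB with a subinhibitory antibiotic dose set daily. The mix went at 5 µL/well onto 150 μM compound (1.5% DMSO) in 1536-well plates, single replicate, and grew unshaken 20 h at 37 °C, 90% humidity. DsRed (540/590) and GFP (485/520) values were scaled per plate between single-strain control medians, and plates with high untreated ratios or rows with DsRed/GFP >10 were left out.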

[2] = system: Staphylococcus aureus MW2 (mecA+); assay: normalized DsRed fluorescence (growth of mecA+ strain) (fraction of control range); higher = more growth of mecA+ strain; details: compound concentration: 150 uM; cefoxitin: subinhibitory; fluorescent label: DsRed
How it was run: as §1

SMILES	normalized GFP fluorescence [1]	normalized DsRed fluorescence [2]
OC[C@H]1O[C@@H](O[C@@H]2[C@@H](CO)O[C@](O)(CO)[C@H]2O)[C@H](O)[C@@H](O)[C@H]1O	0.29	0.712
OCCOCCN1CCN(C2=Nc3ccccc3Sc3ccccc32)CC1 [Quetiapine fumarate (Seroquel)]	0.0887	1.15
COc1cc2c(cc1OC)C(=O)C(CC1CCN(Cc3ccccc3)CC1)C2 (configuration not stated)	0.341	0.564
Nc1ccc(S(=O)(=O)c2ccc(N)cc2)cc1	0.296	0.89
COc1cc2ncnc(Nc3ccc(F)c(Cl)c3)c2cc1NC(=O)/C=C/CN1CCCCC1	0.102	0.557
C=CC(=O)N1CCC[C@@H](n2nc(-c3ccc(Oc4ccccc4)cc3)c3c(N)ncnc32)C1	0.0101	1.1
CCC(=O)O[C@@H](O[P@](=O)(CCCCc1ccccc1)CC(=O)N1C[C@H](C2CCCCC2)C[C@H]1C(=O)O)C(C)C [Fosinopril sodium (Monopril)]	0.0781	0.378
O=C(c1ccc(F)cc1)C1CCN(CCn2c(=O)[nH]c3ccccc3c2=O)CC1	0.217	0.83
COc1cc(Nc2ncc(F)c(Nc3ccc4c(n3)N(COP(=O)(O)O)C(=O)C(C)(C)O4)n2)cc(OC)c1OC [R788 (Fostamatinib)]	0.503	0.475
CC(Oc1c(Cl)cccc1Cl)C1=NCCN1 (configuration not stated)	0.693	0.569
CC(=O)NCCCS(=O)(=O)O	0.628	0.742
COc1ccc(O)cc1	0.353	0.504
Cc1ccc(NC(=O)c2ccc(CN3CCN(C)CC3)cc2)cc1Nc1nccc(-c2cccnc2)n1 [Imatinib Mesylate]	0.184	0.918
C[C@]12C=CC(=O)N[C@@H]1CC[C@@H]1[C@@H]2CC[C@]2(C)[C@@H](C(=O)Nc3cc(C(F)(F)F)ccc3C(F)(F)F)CC[C@@H]12 [Dutasteride]	0.284	0.52
OCCN(CCO)c1nc(N2CCCCC2)c2nc(N(CCO)CCO)nc(N3CCCCC3)c2n1	0.523	0.744
C#C[C@]1(O)CC[C@H]2[C@@H]3CCC4=CC(=O)CC[C@@H]4[C@H]3CC[C@@]21C [Norethindrone (Norethisterone)]	0.268	0.621
Cc1cn([C@H]2C=C[C@@H](CO)O2)c(=O)[nH]c1=O	0.779	0.601
COCCCOc1cc(C[C@@H](C[C@H](N)[C@@H](O)C[C@H](C(=O)NCC(C)(C)C(N)=O)C(C)C)C(C)C)ccc1OC	0.131	0.717
C[N+](C)(C)C[C@H](O)CC(=O)[O-]	0.791	0.508
Cn1c(=O)c2nc[nH]c2n(C)c1=O	0.449	0.42
Nc1nc(=O)c2nc(CNc3ccc(C(=O)N[C@@H](CCC(=O)O)C(=O)O)cc3)cnc2[nH]1	0.21	0.831

SMILES	normalized GFP fluorescence [1]	normalized DsRed fluorescence [2]
C[C@]12CCC3=C4CCC(=O)C=C4CC[C@H]3[C@@H]1CC[C@@]2(O)CC#N [Dienogest]	0.271	0.746
c1cnc2cc3c(cc2n1)[C@@H]1CNC[C@H]3C1 [Varenicline tartrate]	0.504	0.508
CCCCCCCCCCCCCCCCCCCCCCO	0.3	0.765
CCC(NC(C)C)C(O)c1ccc(O)c(O)c1 (configuration not stated)	0.38	0.581
COc1ccc2[nH]c([S+]([O-])Cc3ncc(C)c(OC)c3C)nc2c1 (configuration not stated)	0.481	1.2
NCCNCCNCCN	0.763	0.66
CC(C)COCC(CN(Cc1ccccc1)c1ccccc1)N1CCCC1 (configuration not stated)	0.00856	0.96
Nc1nc(=O)n([C@@H]2CS[C@H](CO)O2)cc1F [Emtricitabine]	0.4	0.622
CC[N+](C)(C)Cc1ccccc1Br	0.178	0.523
Nc1cccc2c1CN(C1CCC(=O)NC1=O)C2=O (configuration not stated) [Lenalidomide]	0.34	0.974
CN(C)c1cc(NC(=O)CNC(C)(C)C)c(O)c2c1C[C@H]1C[C@H]3[C@H](N(C)C)C(O)=C(C(N)=O)C(=O)[C@@]3(O)C(O)=C1C2=O [Tigecycline]	0.473	0.779
CC(=O)OCC(=O)NCCCOc1cccc(CN2CCCCC2)c1 [Roxatidine acetate HCl]	0.438	0.76
CN(C)[C@@H](CCOc1cccc2ccccc12)c1ccccc1 [Dapoxetine hydrochloride (Priligy)]	-0.00645	1.15
CCS(=O)(=O)N1CC(CC#N)(n2cc(-c3ncnc4[nH]ccc34)cn2)C1	0.236	1.85
CC(=O)S[C@@H]1CC2=CC(=O)CC[C@]2(C)[C@H]2CC[C@@]3(C)[C@@H](CC[C@@]34CCC(=O)O4)[C@H]12	0.734	0.584
CNC(=O)CN(CCN(CCN(CC(=O)O)CC(=O)NC)CC(=O)O)CC(=O)O.O.[Gd] [Gadodiamide (Omniscan)]	0.443	0.566
O=C(O)C[C@H](O)C[C@H](O)/C=C/c1c(C2CC2)nc2ccccc2c1-c1ccc(F)cc1 [Pitavastatin calcium (Livalo)]	-0.0148	0.559
CN(Cc1cc(Br)cc(Br)c1N)C1CCCCC1	0.459	0.919
COc1cc2/c(=N/c3ccc(Br)cc3F)nc[nH]c2cc1OCC1CCN(C)CC1 [Vandetanib (Zactima)]	0.22	1.19
CC(C)(C)NC[C@H](O)COc1nsnc1N1CCOCC1	0.208	0.811
